Outcome and Potency data for ten compounds are collected here from PubChem BioAssay (Tox21).

Each structure is given as a SMILES string. Records with an inconclusive call do not appear. Values without a mark were called inactive. Activity calls are given as the source filed them. Unless noted, calls follow the shape of the dose curve; as a rule, active = well fitted curve in the direction sought with a large enough effect in the repeat runs; inconclusive = weak or mixed curves; inactive = no such curve, though single readings can be large; an effect the other way counts as inactive or inconclusive.

Assay [1] in a line: qHTS assay to identify small molecule agonists of the NFkB signaling pathway - cell viability counter screen (AID 1159515; calls by dose curve; also: series mostly up to about 61 µM; nearly all actives have a fitted effect of over 55% in size). An outline of the steps:
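NFkB-bla ME-180 cells, 2,000/well, plated overnight at 37 C; compound added for 5 hr at 37 C. Viability read in the same wells as the bla reporter, by CellTiter-Glo luminescence after 30 min at room temperature.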
(In general: In qHTS, concentration-response curves come from the screen itself.)

Assay [2] in a line: qHTS assay to identify small molecule agonists of the endoplasmic reticulum stress response signaling pathway (AID 1159516; active = well fitted activation curve with a large enough effect in the signal ratio in the repeat runs, not every such curve was filed as active; the % refers to the signal ratio). An outline of the steps: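 CellSensor ESRE-bla HeLa cells, 1,500 per well, plated overnight, then exposed to compounds for 5 hr at 37 C. Beta-lactamase reporter read with LiveBLAzer B/G FRET substrate after 2 hr at room temperature, 405 nm excitation, 460 and 530 nm emission.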

Assay [3] is described as follows: qHTS assay to identify small molecule agonists of the endoplasmic reticulum stress response signaling pathway - cell viability counter screen (AID 1159517; calls by dose curve;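 also: HeLa cells carrying an ER stress response element beta-lactamase reporter; series mostly up to about 61 µM; nearly all actives have a fitted effect of over 50% in size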). An outline of the steps: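 ESRE-bla HeLa cells, 1,500 per well, seeded overnight then treated with compounds for 5 hr at 37 C. After the beta-lactamase read, viability in the same wells is measured by CellTiter-Glo luminescence after 30 min at room temperature.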

Assay [4] can be described thus: qHTS assay to identify small molecule antagonists of the retinoid-related orphan receptor gamma (ROR-gamma) signaling pathway - cell viability counter screen (AID 1159520). Also: nearly all actives have a fitted effect of over 50% in size. In outline: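 Tet-on ROR gamma CHO cells were given compounds for 2 hr, then doxycycline hyclate at 1 uM final, and incubated 16 hr at 37 C. Viability was measured as ATP content by CellTiter-Glo luminescence.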

Assay [5] addresses Nuclear receptor ROR-gamma (Homo sapiens) (UniProt P51449). Briefly: qHTS assay to identify small molecule antagonists of the retinoid-related orphan receptor gamma (ROR-gamma) signaling pathway (AID 1159521; also: nearly all actives have a fitted effect of over 50% in size; also: potency is read from the fitted curve at half-maximal effect). An outline of the steps: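 RORγ antagonism is scored from reduced reporter luminescence in Tet-on CHO cells. Induction used 1 uM final doxycycline hyclate for 16 h at 37 C, following a 2 h compound exposure.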

The nature of assay [6]: qHTS assay to identify small molecule agonists of the AP-1 signaling pathway - cell viability counter screen (AID 1159525; calls by dose curve; also: nearly all actives have a fitted effect of over 55% in size). An outline of the steps:
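AP-1-bla ME-180 cells in Opti-MEM with 0.5% dialyzed FBS, compound exposure 5 h at 37 C in 15-point titration. Viability read in the same wells as ATP content by CellTiter-Glo luminescence, normalised to tetra-n-octylammonium bromide and DMSO controls.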

The nature of assay [7]: qHTS assay to identify small molecule agonists of the AP-1 signaling pathway (AID 1159526; calls by dose curve).
Assay [8] has as its target Retinoic acid receptor RXR-alpha (Homo sapiens) (UniProt P19793). Briefly: qHTS assay to identify small molecule agonists of the RXR signaling pathway (AID 1159527; calls by dose curve; also: nearly all actives have a fitted effect of over 35% in size). An outline of the steps: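 qHTS of the Tox21 10K library in GeneBLAzer RXR-alpha HEK 293T cells carrying a beta-lactamase reporter […]; 16 hr treatment, 9-cis retinoic acid as agonist control, FRET read-out.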

Assay [9] in a line: qHTS assay to identify small molecule agonists of the RXR signaling pathway - cell viability counter screen (AID 1159529). Also: series mostly up to about 77 µM; nearly all actives have a fitted effect of over 50% in size. In outline:
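Cell viability is measured by CellTiter-Glo luminescence, 30 min at room temperature, in wells already read for beta-lactamase. Engineered HEK 293T cells (RXR-alpha-UAS-bla) are dosed 16 hr at 37 C. Tetraoctyl ammonium bromide serves as positive control.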

A short description of assay [10]: qHTS assay to identify small molecule antagonists of the retinoid acid receptor (RAR) signaling pathway - cell viability counter screen (AID 1159551). Also: nearly all actives have a fitted effect of over 35% in size. In outline: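 C3RL4 RARE-luciferase cells, 1,000/well, incubated overnight, then dosed with compound plus 1 uM retinol (final). After 6 hr at 37 C, viability read by CellTiter-Glo ATP luminescence following 30 min at room temperature.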

The nature of assay [11]: qHTS assay to identify small molecule agonists of the retinoic acid receptor (RAR) signaling pathway (AID 1159553). In outline:
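C3RL4 RARE-luciferase cells were seeded at 1,000/well and grown overnight at 37 C, then exposed to compounds for 6 hr at 37 C, 5% CO2. Luciferase reagent was added and luminescence was read after 30 min at room temperature.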

Assay [12] can be described thus: qHTS assay to identify small molecule antagonists of the estrogen related receptor (ERR) signaling pathway from Tox21 library - cell viability counter screen (AID 1224834). Also: nearly all actives have a fitted effect of over 30% in size. An outline of the steps:
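ERR reporter cells, 2,000 per well, rested 6 h, then exposed to compound in DMSO for 17.5 hours at 37 C. Viability read as fluorescence after 30 min with CellTiter-Fluor.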

Assay [13] is described as follows: qHTS assay to identify small molecule antagonists of the vitamin D receptor (VDR) signaling pathway - cell viability counter screen (AID 743225). Also: nearly all actives have a fitted effect of over 50% in size. In outline: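 Cells (VDR-UAS-bla HEK 293T) are plated, rested 4 h at 37C, dosed with compound and 3 nM final 1-alpha,25-dihydroxy vitamin D3, and incubated 16 h. Viability is taken from CellTiter-Glo luminescence in the reporter wells.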

Assay [14] in a line: qHTS assay to identify small molecule antagonists of the retinoic acid receptor (RAR) signaling pathway (AID 1159552; also: nearly all actives have a fitted effect of over 50% in size). In outline: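 Quantitative HTS in C3RL4 RARE-luciferase reporter cells. Compounds were added with 1 uM (final) retinol; luminescence was read after 6 hr.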
Assay [15] in a line: qHTS assay to identify small molecule antagonists of the estrogen related receptor (ERR) signaling pathway - cell viability counter screen (AID 1224818). Also: series mostly up to about 46 µM. In outline: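 ERR cells, 2,000 per well, compound added after 6 h and incubated 17.5 h at 37 C. Viability read by CellTiter-Fluor fluorescence after a further 30 min at 37 C.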
Assay [16] in a line: qHTS assay to identify small molecule antagonists of the estrogen related receptor signaling pathway with the pleiotropic PPARgamma coactivator (PGC) cell viability counter screen (AID 1224822; also: series mostly up to about 46 µM). An outline of the steps: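 PGC/ERR cells rested 6 h, then compound-treated 17.5 h at 37 C. CellTiter-Fluor added for 30 min at 37 C, viability measured by fluorescence intensity.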

Retinoic acid receptor RXR-alpha (Homo sapiens), sequence (P19793 whole entry, looked up): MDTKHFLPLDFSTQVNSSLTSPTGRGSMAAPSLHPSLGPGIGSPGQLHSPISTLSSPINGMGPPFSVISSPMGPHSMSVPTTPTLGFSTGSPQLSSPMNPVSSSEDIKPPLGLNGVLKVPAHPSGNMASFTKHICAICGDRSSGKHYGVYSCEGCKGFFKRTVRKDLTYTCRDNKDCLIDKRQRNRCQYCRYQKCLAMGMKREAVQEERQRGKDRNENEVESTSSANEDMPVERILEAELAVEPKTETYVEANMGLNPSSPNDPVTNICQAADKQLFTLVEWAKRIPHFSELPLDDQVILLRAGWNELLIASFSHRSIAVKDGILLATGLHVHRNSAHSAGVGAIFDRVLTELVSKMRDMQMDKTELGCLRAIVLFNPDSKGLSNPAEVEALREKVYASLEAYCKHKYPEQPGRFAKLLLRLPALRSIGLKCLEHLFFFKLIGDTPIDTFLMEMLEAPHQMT

`CC(=O)N[C@H]1[C@H]([C@H](O)[C@H](O)CO)OC(C(=O)O)=C[C@@H]1N=C(N)N`: the compound was called inactive in assay [1], in [2], in assay [3], in assay [4], in assay [6] and in [7]. The outcome in assay [10] was inactive. Moreover, the Potency entry in assay [5], in assay [8] and in assay [9] was “inactive” throughout.
For `CCOC(=O)COC(=O)c1ccccc1C(=O)OCC`, the outcome in assay [1], in assay [2], in assay [3], in assay [4], in assay [6] and in assay [7] was inactive. In [10], the outcome was inactive. Also, the Potency entry in assay [5], in assay [8] and in assay [9] was “inactive” in each case.
Consider `Nc1ccn([C@@H]2O[C@H](CO)[C@@H](O)C2O)c(=O)n1` (stereo not given in full), for which the compound was called inactive in assay [1], in assay [2], in [3], in [4], in assay [6] and in assay [7]. Moreover, the result in [10] was inactive. Further, the Potency in assay [5] was 7.7 µM (active). Moreover, the Potency result in [8], in assay [9], in assay [11] and in [12] was “inactive” in each case.
In the case of `CCCCOC(=O)CCC(C)=O`, the result in assay [13], in assay [1], in assay [2], in assay [3], in [4] and in assay [6] was inactive. The compound was called inactive in [7] and in [10]. Moreover, the Potency result in [5], in [8], in assay [9], in assay [14] and in [12] was “inactive” each time.
On to `COc1ccc2cc1Oc1cc3c(cc1OC)CC[N+](C)(C)[C@H]3Cc1ccc(cc1)Oc1c(OC)c(OC)cc3c1[C@@H](C2)[N+](C)(C)CC3`, for which the result in assay [13], in assay [1], in assay [2], in assay [3], in assay [4] and in [6] was inactive. Moreover, the outcome in assay [7] and in assay [10] was inactive. In addition, the Potency entry in assay [5], in assay [8], in assay [9], in assay [11] and in assay [12] was “inactive” in each case.
As to `Cc1c(N)c(=O)n(-c2ccccc2)n1C`, the outcome in assay [13], in assay [1], in assay [2], in assay [3], in assay [4] and in assay [6] was inactive. Also, the call in assay [7] and in assay [10] was inactive. Besides, the Potency entry in assay [5], in [8], in [9], in [14], in assay [11] and in [12] was “inactive” throughout.
As for `C[N+](C)(C)CCCCCCCCCC[N+](C)(C)C`, the call in assay [13], in assay [1], in assay [2], in assay [3], in [4] and in assay [6] was inactive. The compound was called inactive in [7], in [10], in assay [15] and in assay [16]. The Potency entry in assay [5], in [8], in assay [9] and in [11] was “inactive” each time.
As to `CC(C(=O)O)c1cccc(Oc2ccccc2)c1` (stereo not given), the compound was called inactive in assay [13], in [1], in [2], in [3], in assay [4] and in [6]. In addition, the outcome in assay [7] and in assay [10] was inactive. Further, the Potency result in assay [5], in assay [8], in assay [9], in [11] and in assay [12] was “inactive” throughout.
Regarding `C[N+]12CCC(CC1)C(OC(=O)C(O)(c1ccccc1)c1ccccc1)C2` (stereo not given), the outcome in [13], in assay [1], in assay [2], in assay [3], in assay [4] and in assay [6] was inactive. The outcome in assay [7] and in assay [10] was inactive. Besides, the Potency entry in assay [5], in [8], in [9], in assay [11] and in [12] was “inactive” in each case.
As to `CC(C)(C)c1ccc(-c2ccc(C(C)(C)C)cc2)cc1`, the outcome in assay [13], in assay [1], in assay [2], in assay [3], in [4] and in assay [6] was inactive. For the same compound, the compound was called inactive in [7] and in assay [10]. The Potency entry in [5], in assay [8], in assay [9], in assay [14] and in assay [12] was “inactive” throughout.
